What all share (experiment): NCI-60 one-dose screen, 48 h (100 = growth as untreated, 0 = no growth, -100 = all killed)
Holding throughout (conditions): 10 µM unless noted

Assay [1] relates to SR leukemia.
Assay [2] concerns RPMI-8226 leukemia.
Assay [3] concerns OVCAR-8 ovarian.
The test system of assay [4] is OVCAR-5 ovarian.
Assay [5] relates to SK-OV-3 ovarian.
The subject of assay [6] is IGROV1 ovarian.
The test system of assay [7] is OVCAR-3 ovarian.
Assay [8] relates to HS 578T breast.
The subject of assay [9] is NCI/ADR-RES ovarian.
Assay [10] has as its system T-47D breast.
For assay [11], the system named is BT-549 breast.
Assay [12] concerns SW-620 colon.
Assay [13] relates to MCF7 breast.
Assay [14] has as its system HCT-116 colon.
The test system of assay [15] is HCC-2998 colon.
Assay [16] has as its system KM12 colon.
The subject of assay [17] is MDA-MB-435 melanoma.
Assay [18] concerns OVCAR-4 ovarian.

Structures are written as SMILES. The panel holds about 83,000 compounds, 20% with a hit somewhere; the sample as a whole holds those more often.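 Results are percent growth after 48 hours of single-concentration exposure. 100 means growth as in untreated cells, lower positive values show inhibition; negative values down to -100 show cell death.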 Values without a mark were called inactive. Calls of active or inactive are those of the source. The calls were made as follows: active = growth percent below 10; inactive = the rest.

`O=C(c1ccccc1)C(CN1CCOCC1)c1ccccc1` (stereo not given): the growth in [1] is -0.205% (active); in assay [2], -8.68% (active); in assay [3], 14.2%; in [4] it was 116%; in assay [5], 91.6%; in assay [6], 7.53% (active). Moreover, the growth in assay [7] was -10.7% (active); in assay [8], 59.8%; in [9], 18.8%; in assay [10], 64.3%; in assay [11], 30.2%; in [12], -45.2% (active). Also, the growth was 1.11% (active) in [13], 3.3% (active) in assay [14], 54.4% in [15] and 20.8% in assay [16].

As for `Cn1c2c(c3ccc(Cl)cc31)-n1cccc1C2=O`, the growth was 67.1% in assay [1]; 88.3% in assay [2]; 83.5% in assay [3]; 103% in assay [4]; 102% in [5]; 69.9% in assay [6]. Moreover, the growth was 104% in assay [7]; 104% in [8]; 99.7% in [9]; 95.2% in assay [10]; 92.6% in assay [11]; 112% in [17]. The growth in [12] is 93.7%; in [13], 74.2%; in assay [14], 76.9%; in [15], 101%; in assay [16], 100%.

Turning to `NCCNc1nc(-c2ccccc2)nc2nc(-c3ccccc3)oc12`, the growth was 7.63% (active) in [1]; 68.7% in assay [2]; 97.7% in [3]; 105% in [4]; 96.5% in assay [18]; 81.8% in assay [6]. The growth in assay [7] is 88.2%; in assay [8], 91.3%; in [9] it was 91.8%; in assay [10] it was 81.7%; in assay [11] it was 97.7%; in [17], 92.2%. Moreover, the growth in assay [12] is 51%; in [13] it was 81.2%; in assay [14] it was 54.7%; in assay [15], 98.6%; in assay [16], 98.8%.

As to `C(=C\c1c[nH]c2ccccc12)/c1ccc2ccccc2n1`, the growth is 67.5% in assay [1]; 44.7% in [2]; 78.7% in assay [3]; 121% in [4]; 89.5% in assay [5]; 47.8% in assay [6]. In addition, the growth was 69.3% in [7]; 107% in [8]; 72.1% in assay [9]; 68.4% in assay [10]; 68.8% in assay [11]; 93% in assay [17]. In addition, the growth in assay [12] was 107%; in assay [13], 63.7%; in assay [14], 65.9%; in [15] it was 97.8%; in assay [16], 52.4%.

Regarding `COc1c(N)c2c(c([N+](=O)[O-])c1OC)C(=O)OC2`, the growth is 91.2% in [1]; 99.9% in [2]; 98.1% in assay [3]; 115% in assay [4]; 105% in [5]; 105% in assay [6]. Besides, the growth is 105% in [7]; 109% in [8]; 114% in [9]; 101% in assay [10]; 106% in assay [17]; 106% in [12]. Also, the growth in [13] is 100%; in assay [14] it was 102%; in assay [15], 105%; in assay [16] it was 107%.

In the case of `COc1ccc(C(=O)c2cc(OC)c(OC)c(OC)c2)cc1/C=C/C(=O)c1cc(OC)c(OC)c(OC)c1`, the growth in assay [1] was 43.2%; in [2] it was 67%; in assay [3], 86.7%; in [4], 88.7%; in assay [5] it was 105%; in assay [6], 95.9%. For the same compound, the growth in [7] is 99.3%; in assay [8] it was 82.4%; in assay [9], 81.1%; in assay [10], 89.7%; in assay [11] it was 86.8%; in assay [17], 65.2%. Further, the growth is 92.9% in [12], 67.8% in assay [14], 100% in assay [15] and 86.6% in [16].

For the compound `Cn1cc(-c2csc(-c3c[nH]c4ccccc34)n2)c2cccnc21`, the growth was 27.4% in assay [1]; 21.3% in assay [2]; 39.2% in assay [3]; 54% in [4]; 28.9% in assay [5]; 42% in [6]. Further, the growth in assay [7] is -14.9% (active); in [8], 60.5%; in assay [9], 0.975% (active); in assay [10], 27.2%; in assay [11], 49.6%; in [17], -13.9% (active). The growth in [12] is 29.6%; in [13], 13.6%; in assay [14] it was 30.5%; in assay [15], 33.2%; in assay [16], 32.5%.

Take `N=C(N)c1ccc(-c2ccc(-c3cc(F)cc(F)c3)o2)nc1`: the growth in assay [1] is 7.21% (active); in [2], 60.5%; in assay [3], 97.5%; in assay [4], 88.9%; in assay [18], 96.2%; in [6] it was 88.6%. Further, the growth in assay [7] was 95.6%; in assay [8], 87.8%; in assay [9], 94.6%; in assay [10] it was 86.3%; in [11], 97.4%; in assay [17], 90.9%. The growth in assay [12] is 54.2%; in [13], 66.9%; in assay [14], 64.2%; in assay [15], 96.5%; in assay [16] it was 91.5%.

With `COc1ccc(CCN2C(=O)C(C)(C)SC2=S)cc1OC`, the growth in assay [1] is 103%; in assay [3], 102%; in assay [4], 104%; in assay [18], 96.6%; in assay [5], 108%; in assay [6], 94.4%. Besides, the growth was 107% in assay [7]; 107% in [8]; 100% in [9]; 104% in assay [10]; 105% in assay [11]; 99.2% in assay [17]. Besides, the growth in [12] was 103%; in assay [13], 98.5%; in assay [14], 97.6%; in [15], 106%; in assay [16], 101%.
